The text below walks through data of PubChem BioAssay (NCATS).

“And” between values parts separate entries of the source, which are not always exact repeats. Equal entries are not always repeated. Inconclusive results are not listed. A number with no mark means an inactive call. The source made the active and inactive calls. Calls follow the shape of the dose curve; as a rule, active = well fitted curve in the direction sought with a large enough effect; inconclusive = small, poorly fitted or top-dose-only effect, or another doubt; inactive = no such curve, though single readings can be large; an effect the other way counts as inactive or inconclusive.

Test [1] has as its system HaCat. The test can be described thus: Cytotoxic Profiling of Annotated Libraries Using Quantitative High-Throughput Screening (AID 1296008). Also: nearly all actives have a fitted effect of over 60% in size. Particulars: Five cell lines viability, CellTiter-Glo ATP luminescence, 48-72 h; max response: active compounds read low. The method, boiled down:
(§1)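 Cytotoxicity was measured as CellTiter-Glo ATP luminescence, read after 10 min at room temperature. Compound treatment of the cells lasted 48 or 72 hr at 37 degrees Celsius in a qHTS format.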
For orientation: Cellular ATP, detected with luciferase, serves as a proxy for viable cell number.

In the next test the test system is KB-3-1. Described as above. Particulars: Five cell lines viability, CellTiter-Glo ATP luminescence, 48-72 h; max response: active compounds read low. Put shortly: as §1
A further test has as its system MCC-13. The test is described as follows: qHTS assay to identify novel small-molecules to repurpose for Merkel cell carcinoma treatment (AID 1296009). Also: nearly all actives have a fitted effect of over 60% in size. Particulars: MCC and control cell lines, CellTiter-Glo viability, 72 h; series mostly up to 46 µM. The method, boiled down: (§2)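 Cell viability, measured as CellTiter-Glo luminescence, was normalized between DMSO and no-cell wells. The cells had been exposed to 8- or 11-point compound dilutions for 72 hr at 37 degree celsius.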

In another test the test system is MCC-26. Described as above. Particulars: MCC and control cell lines, CellTiter-Glo viability, 72 h; series mostly up to 46 µM. The method, boiled down:
as §2

The test system of another test is MKL-1. The test is described as above. Particulars: MCC and control cell lines, CellTiter-Glo viability, 72 h; series mostly up to 46 µM. Put shortly:
as §2

A further test has as its system MKL-2. Described as above. Particulars: MCC and control cell lines, CellTiter-Glo viability, 72 h; series mostly up to 46 µM. Put shortly:
as §2

A further test has as its system WaGa. The test is described as above. Particulars: MCC and control cell lines, CellTiter-Glo viability, 72 h; series mostly up to 46 µM. The method, boiled down:
as §2

Test [2] has as its system NIH3T3. The test is described as follows: Cytotoxic Profiling of Annotated Libraries Using Quantitative High-Throughput Screening (AID 1296008). Also: nearly all actives have a fitted effect of over 60% in size. Particulars: Five cell lines viability, CellTiter-Glo ATP luminescence, 48-72 h; max response: active compounds read low. The method, boiled down:
as §1

In test [3] the test system is HACAT. The test can be described thus: qHTS assay to identify novel small-molecules to repurpose for Merkel cell carcinoma treatment (AID 1296009). Also: nearly all actives have a fitted effect of over 60% in size. Particulars: MCC and control cell lines, CellTiter-Glo viability, 72 h; at 44.8 µM (top of the series) unless noted. The method, boiled down:
as §2
Background: In qHTS, concentration-response curves come from the screen itself.

For test [4], the system named is NIH3T3. The test is described as above. Particulars: MCC and control cell lines, CellTiter-Glo viability, 72 h; series mostly up to 44.8 µM. Put shortly: as §2
The next test deals with UISO. The description is as above. Particulars: MCC and control cell lines, CellTiter-Glo viability, 72 h; series mostly up to 46 µM. The method, boiled down:
as §2

Another test has as its system C33A. The test can be described thus: Primary qHTS to identify gynecologic anti-cancer compounds using libraries of approved drugs and bioactive compounds (AID 1345084). Also: nearly all actives have a fitted effect of over 55% in size. Particulars: Gynecologic cancer cell panel viability, ATPlite luminescence, 48 h; series mostly up to 57.5 µM. Put shortly:
(§3)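 Five-point cytotoxicity, 48 h drug exposure at 37 C, 5% CO2, on cells seeded 16 h beforehand. ATP content read by ATPlite luminescence.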

For another test, the system named is CAOV3. The test is described as above. Particulars: Gynecologic cancer cell panel viability, ATPlite luminescence, 48 h; series mostly up to 57.5 µM. The method, boiled down: as §3
A further test relates to CASKI. The description is as above. Particulars: Gynecologic cancer cell panel viability, ATPlite luminescence, 48 h; series mostly up to 57.5 µM. Put shortly:
as §3

Another test relates to Es-2. The test is described as above. Particulars: Gynecologic cancer cell panel viability, ATPlite luminescence, 48 h; series mostly up to 57.5 µM. The method, boiled down:
as §3

Another test deals with HeLa. The description is as above. Particulars: Gynecologic cancer cell panel viability, ATPlite luminescence, 48 h; series mostly up to 57.5 µM. The method, boiled down:
as §3

The next test deals with HEK293. The test is described as follows: Cytotoxic Profiling of Annotated Libraries Using Quantitative High-Throughput Screening (AID 1296008). Also: nearly all actives have a fitted effect of over 60% in size. Particulars: Five cell lines viability, CellTiter-Glo ATP luminescence, 48-72 h; max response: active compounds read low. Put shortly: as §1
% is scaled to controls: 0 for no effect and ±100 for the full control effect; potency is read from the fitted curve at half-maximal effect.

Consider `CN(C)CC[C@H](CSc1ccccc1)Nc1ccc(S(=O)(=O)NC(=O)c2ccc(N3CCN(Cc4ccccc4-c4ccc(Cl)cc4)CC3)cc2)cc1[N+](=O)[O-]`, for which the Potency in the test with HaCat [1] was 18.7 µM (active); in the test with MKL-1 it was 1.18 µM (active); in the test on MKL-2, 0.235 µM (active); in the test with WaGa it was 0.264 µM (active). In the test on KB-3-1, the max response is 2.51%. Besides, the Potency entry with MCC-13 and with MCC-26 was “inactive” each time.

On to `CC[C@H](C)n1cc(C)c2c(C(=O)NCc3c(C)cc(C)[nH]c3=O)cc(-c3ccc(N4CCNCC4)nc3)cc21`, for which the call in the test on HaCat [1], with NIH3T3 [2] and in the test on HACAT [3] was inactive. Moreover, the Potency entry in the test with MCC-13, in the test on MCC-26, in the test on MKL-1, in the test with MKL-2, in the test with NIH3T3 [4] and with UISO was “inactive” in each case. In the test with WaGa, the Potency entry is “inactive”.

As to `CN1CCC[C@H]1CCO[C@](C)(c1ccccc1)c1ccc(Cl)cc1`, the result in the test with HaCat [1] and with HACAT [3] was inactive. The results for the max response in the test on KB-3-1 and in the test with NIH3T3 [2] were -5.55% and -18.8%, respectively. In addition, the Potency entry with MCC-13, in the test on MCC-26, in the test with MKL-1, in the test with MKL-2, with UISO and in the test on WaGa was “inactive” throughout.

For `C[C@@H]1C[C@H]2[C@@H]3CCC4=CC(=O)C=C[C@]4(C)[C@@]3(F)[C@@H](O)C[C@]2(C)[C@@]1(O)C(=O)CO`, the Potency entry in the test with C33A, in the test with CAOV3, in the test on CASKI, in the test on Es-2 and in the test on HeLa was “inactive” in each case.

As to `CN(C)S(=O)(=O)c1ccc2c(c1)C(=Cc1cc3c([nH]1)CCCC3)C(=O)N2`, the max response in the test on KB-3-1 was -0.966%. In addition, the Potency result in the test on MCC-13, with MCC-26, with MKL-2, in the test on UISO and in the test with WaGa was “inactive” each time.

On to `C=CCc1cccc(C=NNC(=O)CN2CCN(Cc3ccccc3)CC2)c1O`, for which the Potency with HEK293 is 13.2 µM (active); in the test with MKL-1, 9.35 µM (active); in the test with MKL-2, 16.6 µM (active); in the test on WaGa it was 16.6 µM (active). Besides, in the test on MCC-26, the Potency entry was “inactive”.

As for `CC(C)(F)C[C@H](N[C@@H](c1ccc(-c2ccc(S(C)(=O)=O)cc2)cc1)C(F)(F)F)C(=O)NC1(C#N)CC1`, the compound was classed as inactive in the test on HaCat [1] and in the test on HACAT [3]. Moreover, the max response in the test on KB-3-1 was 7.07%; with NIH3T3 [2], -18%. For the same compound, the Potency result in the test with MCC-13, with MCC-26, in the test with MKL-1, in the test on MKL-2, in the test with UISO and in the test on WaGa was “inactive” throughout.

For `CNC1CCC(N(Cc2cccc(-c3ccncc3)c2)C(=O)c2sc3ccccc3c2Cl)CC1` (stereo not drawn), the Potency was 8.33 µM (active) and 7.31 µM (active) in the test with HEK293; 16.6 µM (active) with MKL-2; 22.4 µM (active) with CASKI. In addition, the Potency result in the test with MCC-13, in the test on MCC-26 and with HeLa was “inactive” each time.

As for `COc1ccc2nc3cc(Cl)ccc3c(Nc3cc(CN4CCCC4)c(O)c(CN4CCCC4)c3)c2n1`, the compound was classed as inactive with HaCat [1] and with HACAT [3]. In the test with NIH3T3 [2], the max response was -1.17%. Moreover, the Potency result in the test on MCC-13, with MCC-26 and in the test on UISO was “inactive” throughout. For the same compound, in the test with WaGa, the Potency was 18.7 µM (active).

Turning to `CN(C)CCCNC(=O)c1ccc(-c2cc(O)c3ncccc3c2)cc1`, the max response in the test on HaCat [1] was -4.67%; with NIH3T3 [2], -2.36%. Moreover, the Potency result in the test on MCC-13, in the test with C33A, in the test with CAOV3, in the test with CASKI, in the test with Es-2 and in the test on HeLa was “inactive” in each case.

Turning to `CN1CCc2c(n(Cc3ccc(C(=O)NO)cc3)c3ccccc23)C1`, the Potency result with MCC-13, in the test on MCC-26, in the test with UISO, with C33A and in the test with CASKI was “inactive” in each case. Besides, the Potency with MKL-2 was 14.8 µM (active); in the test on WaGa, 18.7 µM (active).

On to `CCN(CC)CCCCNc1nc2cc(Cl)c(Cl)cc2nc1-c1ccc(-c2cccs2)s1`, for which the Potency in the test on KB-3-1 is 13.2 µM (active); in the test on MKL-1 it was 23.5 µM (active); with MKL-2 it was 14.8 µM (active). Also, in the test on MCC-26, the Potency entry was “inactive”.

As to `OC(c1cc(C(F)(F)F)nc2c(C(F)(F)F)cccc12)C1CCCCN1` (stereo not drawn), the compound was classed as inactive in the test with HaCat [1] and in the test on HACAT [3]. Moreover, the Potency result in the test with MCC-13, in the test on MCC-26, in the test on MKL-1, in the test on UISO and in the test with WaGa was “inactive” throughout.

For `CCCCc1ccc(NS(=O)(=O)c2ccc(C)c(C(=O)N3CCN(c4cccc(C)c4C)CC3)c2)cc1`, the max response in the test on HaCat [1] was -17%. In addition, the Potency result in the test on MCC-13, with MKL-1, in the test with MKL-2 and in the test with WaGa was “inactive” each time.

Regarding `CN[C@H]1[C@@H](O[C@@H]2[C@H](O[C@@H]3[C@@H](O)[C@@H](O)[C@@H](N=C(N)N)[C@@H](O)[C@@H]3N=C(N)N)O[C@H](C)[C@@]2(O)C=O)O[C@@H](CO)[C@@H](O)[C@H]1O`, in the test with KB-3-1, the compound was called inactive. Besides, the activity change, negative = cytotoxicity in the test on MCC-13 was 0.63% [at 9.22 µM]; with MKL-1, 0.557% [at 9.22 µM]; in the test with MKL-2 it was 13.1% [at 9.22 µM]; with UISO it was -3% [at 9.22 µM]; in the test on WaGa it was 11.2% [at 9.22 µM].

On to `O=C(O)Cc1cccc(OCCCN(Cc2cccc(C(F)(F)F)c2Cl)CC(c2ccccc2)c2ccccc2)c1`, for which the Potency is 16.6 µM (active) with HEK293 and 26.4 µM (active) in the test on MCC-26. Besides, the Potency entry with MKL-1, in the test on MKL-2 and with WaGa was “inactive” in each case.

For the compound `CO[C@H]1O[C@@H]2O[C@@]3(C)CC[C@@H]4[C@@H](C)CC[C@@H]([C@H]1C)[C@@]24OO3`, the max response in the test on HaCat [1] was -9.33%. Also, the compound was classed as inactive in the test with KB-3-1 and in the test on NIH3T3 [2]. Further, the Potency entry in the test with MCC-13, with MCC-26, in the test with MKL-1 and with NIH3T3 [4] was “inactive” in each case. Moreover, in the test on WaGa, the Potency was 20.9 µM (active).

As for `CC(C)C[C@@H](C(=O)N[C@H](C(=O)OC1CCCC1)c1ccccc1)[C@H](O)C(=O)NO`, the Potency with HEK293 was 18.7 µM (active); with MKL-2, 23.5 µM (active); in the test with WaGa, 7.43 µM (active). Moreover, the Potency result with MCC-13, in the test with MCC-26 and with MKL-1 was “inactive” throughout.

For `CN[C@@H]1CN(c2ccc3c(=O)c(C(=O)O)cn(-c4nccs4)c3n2)C[C@@H]1OC`, the Potency in the test with HaCat [1] was 6.45 µM (active); with NIH3T3 [2] it was 0.512 µM (active); with MKL-1 it was 1.82 µM (active); with MKL-2, 3.23 µM (active); with WaGa it was 1.15 µM (active). Moreover, in the test with MCC-26, the Potency entry is “inactive”.
